These results are taken from PubChem BioAssay.

Structures are written as SMILES. The source made the active and inactive calls.

Experiment [1] relates to Plasmodium falciparum Sir2 (PF13_0152, Sir2A). Description: Plasmodium falciparum Sir2A binding compounds – biochemical, small-molecule microarray, 635 nm fluorescence, primary screen (AID 1098).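 Also: score merges spot fluorescence intensity with its signal-to-noise ratio.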 Conditions: fluorescence 635 nm, higher = more signal.
Experiment [2] is described as follows: probe aDKK1 binding to arrayed compounds – biochemical, biotinylated probe, 635/667 nm fluorescence, primary screen (AID 1099).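 Also: score merges 667nm spot fluorescence with signal to noise across triplicate slides.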 Conditions: small-molecule microarray, higher = more signal.
Experiment [3] is described as follows: probe aCHRDL2 binding to arrayed compounds – biochemical, biotinylated probe, 635/667 nm fluorescence, primary screen (AID 1100). The settings on record: small-molecule microarray, higher = more signal.
Experiment [4] in a line: change in splice reporter luminescence, either direction, cell-based, HEK293, spliceosome inhibition project, primary screen (AID 1101).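 Also: HEK293 cells carrying a splicing-competent luciferase reporter gene; test concentration not given here.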 The settings on record: HEK293 splicing luciferase reporter, 24 h, higher = more signal, called active from +8 up or from −8 down. Background: Reporter assays use an easily measured gene product as a stand-in for the process of interest.
For experiment [5], the target named is Fibroblast growth factor 10 (Homo sapiens) (UniProt O15520). Nature of the experiment: compounds binding fibroblast growth factor 10 – biochemical, small-molecule microarray, 635 nm fluorescence, primary screen (AID 1102). The settings on record: FGF10 binding, fluorescence 635 nm, higher = more signal.
Experiment [6] relates to glycogen synthase kinase-3 (GSK3A per assay name; protocol says GSK3B). Nature of the experiment: compounds binding glycogen synthase kinase-3 – biochemical, small-molecule microarray, 635 nm fluorescence, GSK3A, primary screen (AID 1103). Also: the record names both GSK3A and GSK3B. The settings on record: fluorescence 635 nm, higher = more signal.
Experiment [7] deals with Epidermal growth factor receptor (Homo sapiens) (UniProt P00533). Nature of the experiment: compounds binding epidermal growth factor receptor – biochemical, small-molecule microarray, 635 nm fluorescence, primary screen (AID 1104).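 Also: score merges 667 nm emission intensity with spot signal to noise over triplicate slides.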 The settings on record: EGFR binding, higher = more signal.
The target of experiment [8] is Follistatin-related protein 3 (Homo sapiens) (UniProt O95633). Description: compounds binding follistatin-related protein 3 – biochemical, small-molecule microarray, 635 nm fluorescence, primary screen (AID 1105).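 Also: score merges emission near 667 nm and signal to noise per printed spot across three slides.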 The settings on record: FSTL3 binding, higher = more signal.
The target of experiment [9] is Dickkopf-related protein 1 (Homo sapiens) (UniProt O94907). Nature of the experiment: small molecules binding DKK1 protein – biochemical, small-molecule microarray, 635 nm fluorescence scan, primary screen (AID 1106).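 Also: score merges emission near 667 nm with signal to noise over three replicate slides.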 The settings on record: higher = more signal.
For experiment [10], the system named is Inhibin beta A chain (activin A). Nature of the experiment: small molecules binding activin A – biochemical, small-molecule microarray, 635 nm fluorescence scan, primary screen (AID 1107).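 Also: mouse activin A protein probed at 4.33 µg/mL on printed slides; score merges bound-protein fluorescence near 667 nm with spot signal-to-noise.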 The settings on record: INHBA, higher = more signal.
Experiment [11] concerns Human papillomavirus type 1a protein E7 (residues 44-93). Description: small molecules binding HPV E7 44-93 – biochemical, small-molecule microarray, residues 44-93, 635 nm fluorescence, primary screen (AID 1108).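 Also: E7 fragment applied at 1 µg/mL in TBST for 1 h at 4 C; score combines spot fluorescence with its signal to noise ratio.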 The settings on record: fluorescence 635 nm, higher = more signal.
Experiment [12] can be described thus: hepatitis C replication reporter changes, two-sided – Huh7 cells, luciferase reporter, HCV replication inhibitor project, primary screen (AID 1109).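 Also: huh7 hepatoma cells harbouring a luciferase neomycin HCV replicon reporter; luciferase luminescence as measure of HCV replicon replication; test concentration not given here.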 Conditions: Huh7 HCV replicon luciferase reporter, 48 h; higher = more signal.
In experiment [13] the target is Left-right determination factor 2 (Homo sapiens) (UniProt O00292). Description: small molecules binding LEFTY2 protein – biochemical, small-molecule microarray, 635 nm fluorescence scan, primary screen (AID 1110). Conditions: higher = more signal.
Experiment [14] deals with Calmodulin-1 (Homo sapiens) (UniProt P0DP23). Description: small molecules binding calmodulin-1 with EGTA – biochemical, small-molecule microarray, Cy5-labelled CALM1, profiling panel (AID 1111).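 Also: labelled calmodulin applied in Tris saline Tween buffer holding calcium plus EGTA and DTT.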 The settings on record: Cy5-CALM1 binding fluorescence, higher = more signal.
Experiment [15] has the same target. Description: small molecules binding Ca-loaded calmodulin-1 – biochemical, small-molecule microarray, Cy5-labelled CALM1, plus calcium, artefact control for SMM control-protein annotation, profiling panel (AID 1112).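 Also: score merges spot fluorescence with signal to noise from triplicate slides.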 The settings on record: Cy5-CALM1 binding fluorescence, higher = more signal.
The nature of experiment [16]: probe aWnt5a binding to arrayed compounds – biochemical, biotinylated probe, 635/667 nm fluorescence, primary screen (AID 1113).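 Also: score merges 667 nm fluorescence intensity with signal-to-noise per printed feature.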 Conditions: small-molecule microarray, higher = more signal.
Experiment [17] is described as follows: probe aShh binding to arrayed compounds – biochemical, biotinylated probe, 635/667 nm fluorescence, primary screen (AID 1114).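 Also: probe is biotin-labelled aShh protein from a stem cell growth factor screen; measures binding of labelled protein to compounds printed on the slide; score merges feature fluorescence at 667 nm with signal-to-noise.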 Conditions: small-molecule microarray, higher = more signal.
A short description of experiment [18]: probe aNog binding to arrayed compounds – biochemical, biotinylated probe, 635/667 nm fluorescence, primary screen (AID 1115).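 Also: probe is biotinylated aNog protein used at 0.15 µg/mL for 1 h at 4 C; z-score combines 667 nm fluorescence of each spot with its signal to noise.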 Conditions: small-molecule microarray, higher = more signal.
In experiment [19] the target is Torsin-1A-interacting protein 1 (Homo sapiens) (UniProt Q5JTV8). Nature of the experiment: compound microarray binding of lysate hLAP1 – cell lysate, small-molecule microarray, COS7 lysate, 635/667 nm fluorescence, primary screen (AID 1116). Conditions: 635 nm fluorescence, higher = more signal.
Experiment [20] concerns the target Alpha-bungarotoxin (Bungarus multicinctus) (UniProt P60615). Nature of the experiment: compounds binding labelled alpha-BTX control protein – biochemical, small-molecule microarray, Alexa647 label, 635/667 nm fluorescence, artefact control for SMM control protein annotation, profiling panel (AID 1117). Conditions: alpha-BTX-A647 binding fluorescence, higher = more signal.

Left-right determination factor 2 (Homo sapiens), sequence (O00292 whole entry, looked up): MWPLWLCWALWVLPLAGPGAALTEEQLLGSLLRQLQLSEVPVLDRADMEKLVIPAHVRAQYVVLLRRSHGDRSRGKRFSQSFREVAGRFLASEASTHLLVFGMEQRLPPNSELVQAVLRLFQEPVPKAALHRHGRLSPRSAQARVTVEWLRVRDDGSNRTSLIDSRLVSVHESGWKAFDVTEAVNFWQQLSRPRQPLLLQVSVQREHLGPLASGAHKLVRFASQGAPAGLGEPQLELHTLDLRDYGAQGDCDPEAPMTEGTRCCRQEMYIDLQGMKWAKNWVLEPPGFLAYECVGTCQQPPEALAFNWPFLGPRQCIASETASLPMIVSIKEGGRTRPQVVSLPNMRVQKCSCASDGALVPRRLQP
Epidermal growth factor receptor (Homo sapiens), sequence (P00533 whole entry, looked up): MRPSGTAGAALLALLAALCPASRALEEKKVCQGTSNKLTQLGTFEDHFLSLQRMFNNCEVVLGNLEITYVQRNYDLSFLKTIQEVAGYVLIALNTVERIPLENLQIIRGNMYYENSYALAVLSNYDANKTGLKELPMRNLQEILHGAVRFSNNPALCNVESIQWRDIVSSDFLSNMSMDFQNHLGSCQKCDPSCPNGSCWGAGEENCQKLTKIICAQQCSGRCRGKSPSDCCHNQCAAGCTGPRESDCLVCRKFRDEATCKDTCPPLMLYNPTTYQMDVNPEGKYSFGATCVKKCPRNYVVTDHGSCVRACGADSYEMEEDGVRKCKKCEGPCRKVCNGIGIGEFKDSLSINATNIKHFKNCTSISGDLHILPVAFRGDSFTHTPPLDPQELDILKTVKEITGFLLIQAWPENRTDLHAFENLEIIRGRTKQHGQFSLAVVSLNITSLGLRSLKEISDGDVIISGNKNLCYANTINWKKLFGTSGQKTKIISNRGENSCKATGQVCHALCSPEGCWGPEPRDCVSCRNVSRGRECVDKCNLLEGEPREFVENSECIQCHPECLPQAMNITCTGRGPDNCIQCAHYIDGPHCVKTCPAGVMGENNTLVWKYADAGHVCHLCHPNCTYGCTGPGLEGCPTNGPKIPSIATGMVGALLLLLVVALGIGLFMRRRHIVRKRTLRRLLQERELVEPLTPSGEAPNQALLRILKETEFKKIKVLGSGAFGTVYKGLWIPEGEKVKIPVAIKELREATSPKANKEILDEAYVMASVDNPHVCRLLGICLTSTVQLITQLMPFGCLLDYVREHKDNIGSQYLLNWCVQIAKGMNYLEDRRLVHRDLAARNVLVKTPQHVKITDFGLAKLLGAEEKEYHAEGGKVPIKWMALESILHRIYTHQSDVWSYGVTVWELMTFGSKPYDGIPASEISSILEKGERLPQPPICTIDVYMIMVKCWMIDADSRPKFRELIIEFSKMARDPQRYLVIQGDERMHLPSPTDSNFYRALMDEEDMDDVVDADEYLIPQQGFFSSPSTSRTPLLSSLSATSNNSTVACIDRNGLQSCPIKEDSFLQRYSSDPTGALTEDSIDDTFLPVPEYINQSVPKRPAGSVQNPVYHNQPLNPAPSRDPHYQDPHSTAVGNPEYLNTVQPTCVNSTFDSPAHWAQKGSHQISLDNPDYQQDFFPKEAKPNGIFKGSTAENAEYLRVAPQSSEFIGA
Fibroblast growth factor 10 (Homo sapiens), sequence (O15520 whole entry, looked up): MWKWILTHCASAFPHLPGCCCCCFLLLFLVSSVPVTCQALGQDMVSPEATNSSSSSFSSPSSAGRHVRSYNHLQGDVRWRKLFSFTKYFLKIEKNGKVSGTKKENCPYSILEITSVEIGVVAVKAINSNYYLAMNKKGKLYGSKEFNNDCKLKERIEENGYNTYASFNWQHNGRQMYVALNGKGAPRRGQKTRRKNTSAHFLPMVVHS
Dickkopf-related protein 1 (Homo sapiens), sequence (O94907 whole entry, looked up): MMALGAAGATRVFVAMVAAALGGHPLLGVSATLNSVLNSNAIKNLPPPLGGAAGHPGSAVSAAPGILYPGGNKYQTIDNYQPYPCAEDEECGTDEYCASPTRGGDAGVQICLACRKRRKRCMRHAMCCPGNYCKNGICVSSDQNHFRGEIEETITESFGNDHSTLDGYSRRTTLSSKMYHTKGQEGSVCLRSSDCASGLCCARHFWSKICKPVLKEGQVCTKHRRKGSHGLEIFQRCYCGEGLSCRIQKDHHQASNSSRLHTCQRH
Alpha-bungarotoxin (Bungarus multicinctus), sequence (P60615 whole entry, looked up): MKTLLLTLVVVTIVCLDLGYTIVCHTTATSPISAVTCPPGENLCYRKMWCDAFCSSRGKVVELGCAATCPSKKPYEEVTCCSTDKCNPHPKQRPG
Torsin-1A-interacting protein 1 (Homo sapiens), sequence (Q5JTV8 whole entry, looked up): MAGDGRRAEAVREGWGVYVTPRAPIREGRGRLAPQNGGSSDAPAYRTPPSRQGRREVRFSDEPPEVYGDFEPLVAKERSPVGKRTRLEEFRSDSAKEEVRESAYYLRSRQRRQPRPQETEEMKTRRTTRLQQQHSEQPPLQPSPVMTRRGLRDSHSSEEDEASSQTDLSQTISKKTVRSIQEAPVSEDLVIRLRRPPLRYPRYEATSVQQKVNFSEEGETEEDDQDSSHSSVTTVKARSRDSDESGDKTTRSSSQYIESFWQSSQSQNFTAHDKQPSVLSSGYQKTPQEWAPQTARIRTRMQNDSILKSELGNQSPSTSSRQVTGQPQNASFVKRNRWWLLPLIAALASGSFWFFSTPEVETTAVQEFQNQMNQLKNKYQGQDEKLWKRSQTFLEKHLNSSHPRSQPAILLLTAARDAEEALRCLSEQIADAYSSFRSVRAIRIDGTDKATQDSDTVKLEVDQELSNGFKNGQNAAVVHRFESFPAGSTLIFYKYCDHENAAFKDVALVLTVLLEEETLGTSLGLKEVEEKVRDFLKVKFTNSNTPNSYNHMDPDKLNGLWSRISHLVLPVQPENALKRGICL
Follistatin-related protein 3 (Homo sapiens), sequence (O95633 whole entry, looked up): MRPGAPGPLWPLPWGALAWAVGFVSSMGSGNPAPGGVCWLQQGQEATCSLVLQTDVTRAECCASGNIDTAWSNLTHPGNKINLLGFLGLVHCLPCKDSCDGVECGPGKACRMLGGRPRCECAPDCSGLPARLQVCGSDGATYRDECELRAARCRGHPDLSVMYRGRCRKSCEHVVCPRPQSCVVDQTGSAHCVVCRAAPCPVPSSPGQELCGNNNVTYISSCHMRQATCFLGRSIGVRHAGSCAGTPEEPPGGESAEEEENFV

Consider `COc1ccc([Si](C)(C)[C@H]2[C@H](CCn3cc([C@H](O)c4ccccc4)nn3)O[C@@]3(C(=O)N(Cc4cccc(N5C(=O)c6cccc7cccc5c67)c4)c4ccccc43)[C@@H]2C)cc1`, for which the composite z-score is 0.661 in [1]; -0.0526 in [2]; 0.837 in experiment [3]; -0.718 in experiment [5]; -1.22 in experiment [6]; -1.04 in experiment [7]. Besides, the composite z-score in experiment [8] was -1.4; in [9], -1.66; in experiment [10] it was -0.456; in experiment [11], -0.56; in experiment [13] it was -0.823; in experiment [14], 0.419. In addition, the composite z-score in experiment [15] was 1.13; in experiment [16] it was -0.175; in [17] it was -0.2; in experiment [18] it was 0.206; in [19], -0.0061; in experiment [20] it was -1.02. Moreover, the z-score in experiment [4] is -0.762 (inactive); in [12] it was -2.67.
With `CC=CC(O)C1C=CC2C(=O)N(C)C(=O)C2N1Nc1ccc([N+](=O)[O-])cc1[N+](=O)[O-]` (stereo not given), the composite z-score was 1.1 in [1]; 0.121 in experiment [2]; 0.636 in [3]; -0.49 in [5]; -1.06 in experiment [6]; -0.898 in experiment [7]. Further, the composite z-score in [8] is -0.79; in [9] it was -0.232; in experiment [10] it was 1.11; in [11] it was -0.0226; in experiment [13] it was -0.324; in experiment [14] it was -0.086. The composite z-score was -0.541 in experiment [15]; -0.148 in [16]; 0.166 in experiment [17]; 0.0471 in experiment [18]; -0.345 in experiment [19]; -0.297 in [20]. The figures for the z-score in [4] and in experiment [12] were 0.607 (inactive) and -0.121, respectively.
With `NC(=O)NCC#Cc1ccc2c(c1)[C@]1(C(=O)N2)[C@H](C(=O)Nc2nc3ccccc3s2)[C@H]2C(=O)O[C@H](c3ccccc3)[C@H](c3ccccc3)N2[C@@H]1c1ccc(O)cc1`, the composite z-score in experiment [1] stood at 0.726; in experiment [2] it was 0.636; in experiment [3], 0.212; in [5] it was 1; in experiment [6], 0.163; in experiment [7], 0.278. For the same molecule, the composite z-score in experiment [8] came to 0.53; in experiment [9] it was 0.246; in [10], 0.744; in [11] it was 0.944; in [13] it was 0.215; in experiment [14], 1.29. In addition, the composite z-score in experiment [15] is 0.414; in experiment [16], -0.0445; in experiment [17], -0.0243; in experiment [18], 0.23; in [19], 0.187; in experiment [20] it was 1.64. Further, the z-score was 0.232 (inactive) in experiment [4] and -0.797 in [12].
As to `CCCNC(=O)[C@@]1(c2ccc([N+](=O)[O-])cc2)CC(=O)N(C2CCCCC2)[C@@H]1c1ccc(CO)cc1I`, the composite z-score in experiment [1] turned out to be 1.51; in experiment [2], 0.57; in experiment [3], 0.796; in experiment [5] it was 0.841; in experiment [6] it was 0.705; in experiment [7], 0.297. In addition, the composite z-score was 0.532 in [8]; 0.214 in experiment [9]; -0.406 in experiment [10]; 0.198 in [11]; -0.101 in experiment [13]; 0.647 in [14]. In addition, the composite z-score in experiment [15] was found to be 0.587; in experiment [16], 0.108; in experiment [17], 0.166; in [18], 1.44; in [19], 1.33; in experiment [20], 1.6. For the same molecule, the z-score in [4] is -0.68 (inactive); in experiment [12], -2.64.
As for `COc1cc2c(cc1O)C(C)N(Cc1cc3c(cc1Br)OCO3)CC2` (stereo not given), the composite z-score in experiment [1] was 1; in experiment [2], 0.623; in [3] it was 0.749; in [5], -0.0175; in experiment [6], -1.11; in experiment [7], -0.277. In addition, the composite z-score was -0.475 in experiment [8]; -0.165 in experiment [9]; 0.561 in experiment [10]; -1.15 in [11]; -0.407 in experiment [13]; 0.0966 in experiment [14]. Besides, the composite z-score is 0.201 in [15]; -0.0944 in experiment [16]; -0.338 in experiment [17]; -0.252 in [18]; 0.208 in experiment [19]; -0.0712 in experiment [20]. Also, the z-score in [4] is -0.363 (inactive); in experiment [12], -0.0195.
For the molecule `CCCC[C@@H]1C[C@H]1[C@@H](NC(=O)c1ccccc1)c1ccc(Cl)cc1`, the composite z-score in experiment [1] is -1.24; in experiment [2], 0.15; in experiment [3] it was 1.01; in experiment [5] it was -1.38; in [6], -1.78; in [7] it was -1.77. In addition, the composite z-score in experiment [8] is -2.35; in experiment [9], -1.36; in experiment [10], 0.39; in [11], -1.15; in experiment [13], -1.86; in experiment [14], 0.014. In addition, the composite z-score in experiment [15] was 1.42; in experiment [16], -0.247; in experiment [17] it was -0.209; in experiment [18] it was 0.253; in experiment [19], 1.23; in experiment [20], -1.51. The values for the z-score in experiment [4] and in experiment [12] were -1.93 (inactive) and -1.65, respectively.
